According to PubChem BioAssay (Tox21):
Values joined by “and” are separate entries in the source; they are usually repeats but may differ in a detail not shown here. Equal values may be shown once. Results filed as inconclusive are left out. A call without a number means that no potency is given here. A number with no mark means an inactive call. Active and inactive are the calls of the source. The call rests on the fitted dose curve; in most records, active means well fitted cell-killing curve with a large enough effect in the repeat runs; inconclusive means weak or mixed curves, or effect the other way; inactive means flat fitted curve, though single readings scatter.

test: qHTS assay to identify small molecule agonists of the sonic hedgehog signaling (Shh) pathway - cell viability counter screen (AID 1259366); conditions: NIH/3T3 Gli1-Luc viability, CellTiter-Fluor, 24 h; series mostly up to 92.4 µM; viability change, negative = cytotoxic: at the top concentration; further: nearly all actives have a fitted effect of over 50% in size
Description: National Center for Advancing Translational Sciences [NCATS]
NIH Chemical Genomics Center [NCGC]
U.S. Environmental Protection Agency [EPA]
National Institutes of Environmental Health Sciences [NIEHS]
National Toxicology Program [NTP]
U.S. Food and Drug Administration [FDA]
The sonic hedgehog (Shh) pathway is essential for normal embryonic development. Dysregulation of the Shh pathway can cause severe developmental defects in organs. Therefore chemicals that interfere with the pathway are potential developmental toxicants. A cell line designated 3T3Gli1-Luc (DMB/OARSA/CFSAN/FDA, Laurel, MD), a NIH/3T3 derived clone containing stably integrated Gli1-Luc reporter is used to detect chemical interference of the Shh pathway, by changes in the expression of the firefly Luc gene under the control of the Gli1 transcriptional response element. This cell line was used to screen Tox21 libraries for identifying and prioritizing the potential developmental toxicants that interfere Shh pathway. The cytotoxicity of the compounds was tested in parallel by measuring the cell viability using CellTiter-Fluor assay system (Promega, Madison, WI) in the same wells.
Tox21 Assay Protocol Summary:
3T3 Gli1-Luc cells were dispensed at 2,000 per well in 5uL of culture medium into white solid bottom 1536-well plates (Greiner Bio-One, Monroe, NC) using a Multidrop Combi (Thermo Scientific, Waltham, MA) dispenser. The assay plates were incubated at 37 C and 5% CO2 for 4hr, and then 23nL of compounds dissolved in DMSO and positive control were transferred using a Pintool station (Wako, San Diego, CA). The assay plates were incubated at 37C and 5% CO2 for 24hr. For viability read, after 23hr of compound treatment, 1uL of CellTiter-Fluor reagent (Promega Corporation, Madison, WI) was added to each well of the assay plates using Flying Reagent Dispenser (FRD, Aurora Discovery, San Diego, CA) and incubated the assay plates at 37C for 1hr. The fluorescence signal was quantified using a ViewLux plate reader (Perkin Elmer, Shelton, CT).
Potency means the concentration at half of the fitted maximal effect.

| Structure (SMILES) | Potency | viability change, negative = cytotoxic |
| --- | --- | --- |
| CCC(C)(O)CCCC(C)C (stereo not given) | inactive | – |
| OC1CCCCCCCCCCC1 | inactive | – |
| O=c1oc(=O)c2cc3c(=O)oc(=O)c3cc12 | inactive | – |
| O=C1c2cccc(O)c2C(=O)c2c(O)cccc21 | inactive | – |
| CCCCNS(=O)(=O)c1ccccc1 | inactive | – |
| C/C=C/C(=O)O | inactive | – |
| Nc1ncn([C@@H]2O[C@H](CO)[C@@H](O)[C@H]2O)c(=O)n1 | – | -18.9% [at 42.5 µM] |
| O=C(OCc1ccccc1)c1ccccc1O | inactive | – |
| CCCCOCCOCCO | inactive | – |
| Cc1cccc(N(C)C(=S)Oc2ccc3ccccc3c2)c1 | – | 12.6% |
| O=C(c1ccc(OCCN2CCCCC2)cc1)c1c(-c2ccc(O)cc2)sc2cc(O)ccc12 | 24.4 µM (active) and 24.3 µM (active) and 11.9 µM (active) | – |
| Cc1c(OCC(F)(F)F)ccnc1CS(=O)c1nc2ccccc2[nH]1 (stereo not given) | inactive | – |
| COc1cccc2c1C(=O)c1c(O)c3c(c(O)c1C2=O)C[C@@](O)(C(=O)CO)C[C@@H]3O[C@H]1C[C@H](N)[C@H](O)[C@H](C)O1 | 967 nM (active) and 9.44 µM (active) | – |
| CC(C)(C)NC(=O)[C@H]1CC[C@H]2[C@@H]3CC[C@H]4NC(=O)C=C[C@]4(C)[C@H]3CC[C@]12C | inactive | – |
| CCCCc1oc2ccccc2c1C(=O)c1cc(I)c(OCCN(CC)CC)c(I)c1 | 43.6 µM (active) | – |
| CCCCC(CC)COCC1CO1 (stereo not given) | inactive | – |
| CC(C)=CCC/C(C)=C\CO | inactive | – |
| Cc1ncc[nH]1 | inactive | – |
| OCCO | inactive | – |
| CC(=O)Oc1ccccc1C(=O)Nc1ncc([N+](=O)[O-])s1 | 22.1 µM (active) and 26.6 µM (active) | – |

| Structure (SMILES) | Potency | viability change, negative = cytotoxic |
| --- | --- | --- |
| Clc1nc(Cl)c(Cl)c(Cl)c1Cl | inactive | – |
| CCCC(=O)O | inactive | – |
| COc1ccccc1/C=C/C=O | inactive | – |
| Nc1ccc(Nc2ccccc2)cc1 | 61.1 µM (active) | – |
| CCC(C)OC(=O)c1ccc(O)cc1 (stereo not given) | inactive | – |
| CCCCCCCCCCCO | inactive | – |
| c1cc(-c2ccncc2)ccn1 | inactive | – |
| O=C(COc1ccc(Cl)cc1)N1CCN(Cc2ccc3c(c2)OCO3)CC1 | inactive | – |
| COC(C)COC(C)COC(C)CO (stereo not given) | inactive | – |
| c1cc(N(CC2CO2)CC2CO2)ccc1OCC1CO1 (stereo not given) | 61.1 µM (active) | – |
| CC(C)OC(=O)C(C)(C)Oc1ccc(C(=O)c2ccc(Cl)cc2)cc1 | inactive | – |
| Cc1cccc([N+](=O)[O-])c1C | inactive | – |
| CCCCC(CC)COP(=O)(OCC(CC)CCCC)OCC(CC)CCCC (stereo not given) | inactive | – |
| CN1C(C(=O)Nc2ccccn2)=C(O)c2ccccc2S1(=O)=O | inactive | – |
| CC(C)OB(OC(C)C)OC(C)C | inactive | – |
| NC=O | inactive | – |
| C#C[C@]1(O)CC[C@H]2[C@@H]3CCc4cc(OC)ccc4[C@H]3CC[C@@]21C | inactive | – |
| CCCc1c(OCCCCc2nn[nH]n2)ccc(C(C)=O)c1O | – | 0.0811% [at 42.5 µM] |
| c1ccc(Nc2ccccc2)cc1 | inactive | – |
| Nc1ccc(S(=O)(=O)Nc2cnc3ccccc3n2)cc1 | inactive | – |
